Bioassay records from PubChem BioAssay.
The list is not random: actives were taken first. Their share in the collection is about 12%.
G9a inh: inhibitors of human histone lysine methyltransferase G9a | Q96KQ7 | G9a H3K9 monomethylation, AlphaScreen, 2 h | Potency, µM (titrated, usually from 102 µM), for the others: top-dose activity, negative = inhibition, usual class: inhibitors | 350,000 compounds, 8.8% hits; further: on the % scale 0 is the no-effect control and ±100 the full control effect; nearly all actives have a fitted effect of over 75% in size
Target sequence (Q96KQ7 913-1193 limits assumed): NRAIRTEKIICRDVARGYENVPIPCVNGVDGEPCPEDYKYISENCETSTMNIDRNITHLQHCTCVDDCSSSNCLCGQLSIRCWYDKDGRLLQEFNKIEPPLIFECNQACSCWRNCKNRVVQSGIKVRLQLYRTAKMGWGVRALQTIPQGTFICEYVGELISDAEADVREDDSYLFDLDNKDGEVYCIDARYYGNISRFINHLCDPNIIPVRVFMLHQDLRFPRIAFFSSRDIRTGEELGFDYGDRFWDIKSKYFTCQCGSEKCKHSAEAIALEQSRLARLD
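AlphaScreen read-out: biotin-H3K9 peptide (500 nM) methylation by 20 nM enzyme with 20 uM SAM, 2 h at room temperature after 15 min compound preincubation; anti-monomethyl H3K9 antibody plus donor/acceptor beads, 10 min dark.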
JMJD2A Tudor inh: blocks the human JMJD2A Tudor domain; O75164; AlphaScreen JMJD2A-Tudor / H3K4me3 peptide binding; Potency, µM (doses to about 114 µM), inactives show at the top dose activity change, negative = inhibition, usual class: inhibitors; 390,000 compounds, 4.4% hits; AID 504339; further: on the % scale 0 is the no-effect control and ±100 the full control effect; nearly all actives have a fitted effect of over 50% in size
Sfp inh: inhibitors of Bacillus subtilis Sfp phosphopantetheinyl transferase; Q9F4F7; Biochemical Sfp PPTase activity, qHTS; Potency, µM, for the others: largest response in the series, negative = inhibition, hits mostly inhibitors; 310,000 compounds, 3.5% hits;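 further: the enzyme is Sfp with the accession as filed and its product quenches rhodamine fluorescence; 0% = enzyme reaction without inhibitor and -100% = no enzyme wells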
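With Hepes-Na pH 7.6 buffer containing 10 mM MgCl2, Sfp (15 nM) modified BHQ-2-YbbR (12.5 uM) using rhodamine-CoA (5 uM). Two reads 30 minutes apart at 525/598 nm yielded each well's rate.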
BAZ2B inh: blocks human BAZ2B. Q9UIF8. AlphaScreen BAZ2B-H3K14Ac peptide displacement. 360,000 compounds, 4.4% hits. AID 504333. Potency, µM (top dose mostly 114 µM), for the others: at the highest dose activity change, negative = inhibition, most hits filed as inhibitors; further: on the % scale 0 is the no-effect control and ±100 the full control effect; nearly all actives have a fitted effect of over 60% in size
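AlphaScreen luminescence quantifies BAZ2B engagement of H3K14Ac peptide; the protein and biotinylated peptide are both at 50 nM final, buffer PBS pH 7.4 with 0.01% Tween-20, all steps at room temperature.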
L3MBTL1 block: blocks human L3MBTL1. AlphaScreen L3MBTL1–H3K9me1 peptide binding. Q9Y468. Potency, µM (top dose mostly 57.1 µM), inactives show top-dose activity, negative = inhibition, most hits filed as inhibitors. 230,000 compounds, 0.66% hits. AID 485360; further: on the % scale 0 is the no-effect control and ±100 the full control effect; nearly all actives have a fitted effect of over 60% in size
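L3MBTL1 (50 nM) pre-complexed 30 min with biotinylated H3(1-15)K9me1 peptide (75 nM), then compounds added for 30 min at room temperature; AlphaScreen streptavidin donor/nickel chelate acceptor beads (10 ug/mL final) read after 30 min dark incubation.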
HP1b binding inh: blocks HP1-beta chromodomain binding to methylated histone tails. P83916. AlphaScreen HP1-beta / biotin-H3K9me3 peptide binding. Potency, µM (titrated, usually from 114 µM), without a hit: at the highest dose activity change, negative = inhibition, most hits filed as inhibitors. 390,000 compounds, 0.56% hits; further: nearly all actives have a fitted effect of over 70% in size
Target sequence (P83916 whole entry, looked up): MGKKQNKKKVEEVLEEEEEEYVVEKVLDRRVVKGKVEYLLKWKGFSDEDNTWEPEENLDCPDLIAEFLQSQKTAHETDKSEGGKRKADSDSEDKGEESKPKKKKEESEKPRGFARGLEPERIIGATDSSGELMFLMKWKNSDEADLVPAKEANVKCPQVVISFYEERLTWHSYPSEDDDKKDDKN
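Compound inhibition of the preformed complex between 50 nM HP1-beta and 50 nM biotinylated H3K9me3 peptide was read by AlphaScreen. Buffer was PBS pH 7.4 with 0.01% Tween-20. Incubations ran 30 min at room temperature, with 10 ug/mL donor/acceptor beads.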
* marks the source's active call; other numbers are inactive results; ? = inconclusive; nt = not tested or not shown; ! = repeats disagree; [ ] = remark or other dose. The call rests on the fitted dose curve; in most records, active means well fitted curve in the direction sought with a large enough effect; inconclusive means small, poorly fitted or top-dose-only effect, or another doubt; inactive means no such curve, though single readings can be large; an effect the other way counts as inactive or inconclusive. Potency means the concentration at half of the fitted maximal effect.

SMILES | G9a inh | JMJD2A Tudor inh | Sfp inh | BAZ2B inh | L3MBTL1 block | HP1b binding inh
CSc1ncc(-c2ccc(Cl)cc2)[nH]1 | 40µM* | -21% | -16% | ? | ? | 2%
CCCn1c(CN2CCN(C(=O)c3ccco3)CC2)nc2cc(S(=O)(=O)N(C)C)ccc21 | 40µM* | -8% | nt | 20% | -6% | ?
CCONC(=O)Nc1ccccc1[N+](=O)[O-] | 71µM* | -6% | -5% | 12% | 3% | 24%
Cc1ccc(S(=O)(=O)N2CCOCC2)cc1NC(=O)CNCc1ccc(Cl)cc1Cl | nt | -17% | nt | nt | -3% | 29%
CCc1ccc(NC(=O)CSc2nc(=O)n(CCCN(C)C)c3c2CCC3)cc1 | -8% | -21% | nt | -5% | -6% | -7%
NC(=O)[C@@H]1CCCN1 | 14%[59 µM] | nt | -9% | nt | nt | nt
Cc1ccc(S(=O)(=O)Nc2nc3ccccc3nc2NCc2ccco2)cc1C | -42% | -15% | 3% | -2% | 2% | 27%
COc1ccc(NC(=O)c2coc(C)c2)cc1 | ? | -17% | 14% | -8% | nt | 17%
COc1c(/C=N/Nc2ccc(C(=O)O)cc2)c(CCN(C)C(C)=O)cc2c1OCO2 | 45µM* | 3% | 5% | -15% | 0% | 44%
O=C(CCC(=O)Nc1ccc(F)cc1)N/N=C/c1ccncc1 | 6% | 3.5µM* | 45µM* | nt | nt | 4%
Cc1ccc(N2NC(=O)/C(=C/c3ccc(-c4ccc(Cl)c(C(=O)O)c4)o3)C2=O)cc1C | ? | -24% | 11% | ? | -25% | -3%
COc1ccc(CNC(=O)COC(=O)C2(C)CC2(Cl)Cl)cc1 (stereo not drawn) | nt | 3% | nt | nt | 0% | 34%
O=C(O)c1ccccc1-c1ccc(/C=C2\SC(=O)N(c3ccccc3)C2=O)o1 | 7.1µM* | -15% | -15% | ? | -28% | 15%
O=C(O)CC1Sc2nc3ccccc3n2C1=O (stereo not drawn) | 45µM* | -23% | 4% | 1% | nt | 29%
COC(=O)c1ccc(NCc2cc(O)ccc2O)cc1O | nt | 8.9µM* | nt | nt | nt | 56µM*
CCOc1ccc(-n2c(SCC(=O)N3CCCCCC3)nc3c([nH]c4ccccc43)c2=O)cc1 | 12%[59 µM] | -14% | nt | 38% | nt | 38%[57 µM]
CCN(CC)c1ccc(NC(=O)c2sc3nc(-c4ccccc4)cn3c2C)cc1 | 5µM* | 28µM* | nt | 7.9µM* | nt | -37%[57 µM]
O=C(CCC1COc2ccccc2O1)Nc1ncccc1O (stereo not drawn) | -5%[59 µM] | 50µM* | 13% | ? | -5% | 8%
COc1cccc(C2CC(=O)Nc3c2c(=O)nc2c(C)cccn32)c1OC (stereo not drawn) | -4%[59 µM] | -26% | nt | -1% | nt | 45%
COc1ccccc1N1CCN(c2ccc3cc(S(=O)(=O)N4CCCCC4)ccc3n2)CC1 | -4%[59 µM] | 4% | 10% | 0%[57.1 µM] | nt | 51%
COc1ccc(-n2cc(C(=O)Nc3cc(F)ccc3F)c3ccccc3c2=O)cc1 | ? | ? | nt | ? | nt | -6%
COc1ccc(Cn2c(=S)[nH]c3ccsc3c2=O)cc1 | 8.9µM* | -25% | -13% | 7% | 4% | 52%
CC(C)Oc1ccc(C(=O)Nc2ccc(N(C)C)cc2)cc1 | 3.5µM* | ? | -10% | 12% | -11% | -19%
COc1cccc(C=Nc2cc(C(C)C)c(O)cc2C)c1O | nt | 56µM* | nt | nt | nt | 79µM*
O=c1cc(N2CCOCC2)oc2c(-c3ccccc3)cccc12 | 51%[12.7 µM] | nt | 13% | nt | nt | nt
SMILES | G9a inh | JMJD2A Tudor inh | Sfp inh | BAZ2B inh | L3MBTL1 block | HP1b binding inh
CSc1ccc(/C=N/Nc2ccc(Cl)c(C(=O)O)c2)cc1 | 10µM* | -36% | 3% | -37% | -6% | 1%
NC(N)=NCCC[C@H](NC(=O)[C@@H](N)Cc1ccc(O)cc1)C(=O)O | 48%[59 µM] | nt | 7% | nt | nt | nt
CCN(CCCNC(=O)CCNC(=O)Cn1cnc2ccccc2c1=O)c1cccc(C)c1 | ? | -9% | 2% | -34% | -7% | 18%
Cc1cccc(NC(=O)c2sc3nc(N)c(C#N)cc3c2N)c1 | 10µM* | 35µM* | -12% | -10% | -4% | 12%
CCn1c(C)nc2cc(C(=O)N/N=C/c3ccc(O)c(O)c3O)ccc21 | 2µM* | 6.3µM* | 2.2µM* | 11µM* | 2.2µM* | 8.9µM*
C/C=C\C=C/C(=O)Nc1cccc(C2=NOC3(C2)C[C@@H](C(N)=O)N(C(=O)CCCCC)C3)c1 (stereo partly drawn) | 5%[12.7 µM] | 79µM* | 25µM* | -4% | nt | ?
CN1C(C(=O)c2ccccc2)=C(OC(=O)c2ccc(Br)cc2)c2ccccc2S1(=O)=O | ? | -35% | nt | -29% | nt | 13%
CCc1ccc2ncc3c(-c4ccccc4)nn(-c4ccccc4)c3c2c1 | 2%[59 µM] | -12% | nt | nt | nt | 4%
CC1Cc2cc(/C(O)=C3/C(=O)C(=O)N(Cc4ccncc4)C3c3ccc(N(C)C)cc3)ccc2O1 (stereo not drawn) | 22µM* | ? | 4% | ? | nt | 12%
COC(=O)CC1C(=O)NCCN1C(=O)CSc1nc2ccccc2s1 (stereo not drawn) | 7.1µM* | -35% | 71µM* | nt | 3% | 11%
CCCN1CCC(NC(=S)Nc2ccc([N+](=O)[O-])cc2)CC1 | nt | -18% | -8% | -6% | -5% | 16%
COc1ccc(N2CCN(Cc3nc4ccsc4c(=O)[nH]3)CC2)cc1 | ? | 56µM* | -4% | ? | nt | 7%
O=C(CN(c1ccc2c(c1)OCCO2)S(=O)(=O)c1ccccc1)N1CCN(Cc2ccccc2)CC1 | -32% | -21%[57.1 µM] | 11% | -24% | -12% | 19%
COC(=O)c1cc2sccc2n1CC(=O)Nc1ccc(C)cc1C | -7%[59 µM] | -17% | nt | -1% | nt | 6%
COc1ccc(C(=O)N2CCC3(CCCN(CC(C)C)C3)CC2)cc1 | 4%[12.7 µM] | nt | 9% | nt | nt | nt
COc1ccc(N2CCN(C(=O)c3cnn(-c4ccc(OC)cc4)c3C3CCN(C(=O)OC(C)(C)C)CC3)CC2)cc1 | 14µM* | -36% | nt | -12%[57.1 µM] | nt | 15%
COc1ccc(Nc2nc(N/N=C/c3ccc(N(C)C)cc3)nc(C)c2[N+](=O)[O-])cc1 | 5µM* | ? | 1% | ? | ? | -8%
c1coc(-c2nc3cc4ccccc4cc3nc2-c2ccco2)c1 | nt | 7.9µM* | nt | nt | nt | 7.9µM*
COc1c(/C=N/NC(=O)c2ccccc2O)c(CCN(C)C(C)=O)cc2c1OCO2 | 42%[59 µM] | 0% | -4% | -9% | -15% | 21%
